From publication PMC4552634, “A New Set of Chemical Starting Points with Plasmodium falciparum Transmission-Blocking Potential for Antimalarial Drug Discovery” (PLoS ONE, 2015)
The whole screen tested about 13,000 compounds, of which about 3,200 (25%) showed an effect of 50% or more. Some of the results follow.

Test system: P. falciparum stage V gametocytes
Design: BacTiter-Glo ATP luminescence viability of purified stage V gametocytes in 384-well plates, per cent inhibition versus DMSO
Settings: 48 h, 5 µM; inhibitor

SMILES | % Inhibition [%]
COc1cc2nc(NCCn3nc(C)cc3C)nc(NCCc3ccccc3)c2cc1OC [TCMDC-135473] | 52.48
CCC(C)C(COC(=O)c1cc(OC)c(OC)c(OC)c1)N(C)CCN(C)C(COC(=O)c1cc(OC)c(OC)c(OC)c1)C(C)CC (stereo not drawn) [TCMDC-131453] | 2.796
CC1CCc2c(C(=O)Nc3c(F)cc(F)cc3Br)csc2C1 (stereo not shown) [TCMDC-125219] | 6.238
Cc1ccc(Nc2nc3cc(N(C)c4ccnc(Nc5cccc(CCS(C)(=O)=O)c5)n4)ccc3n2C)cc1 [TCMDC-138853] | -59.51
Cc1cc(=O)c(-c2ccc(Oc3cccc(OC(F)(F)F)c3)cc2)c(C)[nH]1 [TCMDC-137266] | 80.76
CCCc1nc2c(N3CCCN(C(=O)NC4CCCCC4)CC3)cccc2n1Cc1ccccn1 [TCMDC-134632] | -23.2
O=C(NC1CC1)c1ccc(N2CCCC(COc3ccc4c(c3)CCCC4)C2)nc1 (stereo not shown) [TCMDC-134263] | 18.7
COc1cccc(C(=O)Nc2ccc(Nc3nc(C)cc(N(C)C)n3)cc2)c1 [TCMDC-124720] | -4.624
c1ccc(Oc2ccc(Nc3ccnc4cc(-c5cccc(CN6CCOCC6)c5)ccc34)cc2)cc1 [TCMDC-138475] | -43.1
COc1ccc(CNC2CCN(C)CC2)cc1-c1ccc(S(=O)(=O)NC2CCC2)cc1 [TCMDC-132245] | 84.43
O=C(Nc1ccc(Oc2ccc(OC(F)(F)F)cc2)cc1)c1ccco1 [TCMDC-124049] | 6.868
COc1cc(Nc2ncc3c(C)nc(-c4cc5ccccc5[nH]4)n3n2)cc(OC)c1OC [TCMDC-138905] | 5.084
CC[C@H](NC(=O)c1c(N)c(-c2sccc2Cl)nc2ccccc12)c1ccccc1 [TCMDC-141650] | 17.42
O=C(Nc1cccc(-c2nc3ccccc3[nH]2)c1)c1cccc(NC(=O)c2ccco2)c1 [TCMDC-125185] | 18.17
Cc1cc(C)c(NC(=O)NC2CCN(CCCCCNC(=O)/C=C/c3ccc(Cl)c(Cl)c3)C2)c(C)c1 (stereo not shown) [TCMDC-139529] | 92.72
COCCNCc1ncsc1-c1ccc2c(Nc3cc(O)ccc3C)ccnc2c1 [TCMDC-138465] | -33.69
O=C(c1cc(-c2cccs2)[nH]n1)N1CCN(S(=O)(=O)c2ccc(Cl)s2)CC1 [TCMDC-124701] | 26.12
O=C(Nc1nccs1)c1cn(-c2ccccc2)nc1-c1ccc(Cl)s1 [TCMDC-123623] | 9.788
c1ccc2c(CNCCCCCCNCc3c(OCC4CC4)ccc4ccccc34)c(OCC3CC3)ccc2c1 [TCMDC-137839] | 118.2
Cc1cc(Nc2ccc(C)c(Cl)c2)n2ncnc2n1 [TCMDC-123501] | -28.24
Oc1cccc(Nc2ccnc3cc(-c4nccs4)ccc23)c1 [TCMDC-138297] | -47.13

SMILES | % Inhibition [%]
Clc1ncnc2ncn(Cc3cccc(Br)c3)c12 [TCMDC-137635] | 63.17
Cc1ccc(N2CCN(C(=O)c3cccc(-c4cncc5nc(-c6ccco6)n(C)c45)c3)CC2)nc1 [TCMDC-134992] | -10.32
CN1CCN(CCCN(Cc2cccc(-c3cccc(CNC4CCCC4)c3)c2)C(=O)/C=C/c2ccccc2)CC1 [TCMDC-140543] | 105.2
CCN(CCCN1CCCCC1)c1cc(C)nc(Nc2cc(Br)ccc2C)n1 [TCMDC-132432] | 22.76
COc1cccc(-c2ccc3c(-c4cccc(S(C)(=O)=O)c4)cnc(N)c3c2)c1 [TCMDC-134495] | 30.55
COc1ccc(CN2CCC(C(=O)Nc3cccc(-c4cccc(Cl)c4)c3)CC2)cc1O [TCMDC-124610] | -57.51
CCCOc1cc(Cc2cnc(N)nc2N)cc(OC)c1OC [TCMDC-137661] | 3.215
Cc1noc(C)c1-c1ccc2c(Nc3ccccc3N3CCOCC3)c(C(=O)NCc3ccccc3)cnc2c1.Cl [TCMDC-136667] | -0.5011
O=c1[nH]c2c(c(O)c1[N+](=O)[O-])CCC2 [TCMDC-131385] | -1.405
NOCCCOc1ccc(Cl)cc1 [TCMDC-123471] | 6.801
CCCCCCCCCCNCC(O)c1ccc(O)c(C(=O)OC)c1 (stereo not drawn) [TCMDC-132043] | 1.141
COc1cc2nc(Nc3ccc(Oc4ccccc4)cc3)nc(Nc3ccc(Oc4ccccc4)cc3)c2cc1OC [TCMDC-138238] | -17.62
COc1ccccc1N1CCN(c2cccc3c2nc(-c2cncc(C#N)c2)n3CCNCc2ccccc2)CC1 [TCMDC-133412] | -37.42
CCCCCN=C(N)N/N=C/c1c[nH]c2ccc(OC)cc12 [TCMDC-125887] | 106.4
COc1ccc(O)cc1Cc1cnc2nc(N)nc(N)c2c1C [TCMDC-137498] | -65.52
COc1ccc2nccc([C@@H](O)CN3CCC(NCc4cc5ccccc5cn4)CC3)c2n1 [TCMDC-140714] | 12.93
O=C(Cc1cccnc1)N(Cc1ccc(-c2ccc(CNCc3cccnc3)cn2)cc1)C1CCN(Cc2ccccc2)CC1 [TCMDC-141503] | 73.31
CCCC(C)NC(=O)C(N)Cc1cccc(I)c1 (stereo not drawn) [TCMDC-141272] | -22.86
COc1ccc(N2CCN(c3nc(N)c4cc(OC)c(OC)cc4n3)CC2C)cc1 (stereo not shown) [TCMDC-131887] | -85.18
COc1cc(Cl)c(C)cc1N(Cc1ccccc1-c1ccccc1)S(=O)(=O)c1ccc(C(F)(F)F)cc1 [TCMDC-141750] | -7.334
Clc1ccc(OCCC2CCN(CCCCCCCN3CCC(CCOc4ccc(Cl)c(Cl)c4)CC3)CC2)cc1Cl [TCMDC-138967] | 119.8

SMILES | % Inhibition [%]
CC(=O)Oc1c(C2CCN(CCCCNC(=O)c3ccc(NC(=O)c4ccc(Cl)cc4)cc3)CC2)ccc2ccccc12 [TCMDC-138657] | 89.12
CNS(=O)(=O)CCNCc1ccc(-c2ccc3ncnc(Nc4ccc(OCc5ccccc5)cc4)c3c2)o1 [TCMDC-138102] | -59.33
O=C(NCCCCCN1CCCN(C(=O)Nc2ccc(Cl)c(C(F)(F)F)c2)CC1)C1CC1c1ccc(Cl)c(Cl)c1 (stereo not shown) [TCMDC-136255] | -20.94
CC1CN(Cc2cccc(C#N)c2)CCN1c1ccc(NC(=O)c2cccs2)cc1 (stereo not drawn) [TCMDC-134969] | -7.267
COc1ccc(NC(=O)CSc2nc(-c3ccccc3Cl)ns2)cc1 [TCMDC-123543] | 61.96
O=C(Cc1ccc(-c2ccccc2)cc1)N[C@H]1CCN(Cc2ccc(OCCCN3CCCCC3)cc2)C1 [TCMDC-141776] | 70.4
Cc1ccc(NC(=O)Nc2cccc(Cl)c2)cc1-c1ccc(C(=O)Nc2ccncc2)cc1 [TCMDC-133699] | 10.77
CC(C)c1ccc(CN2CCC(CNC(=O)c3cc(-c4cccc(F)c4)cs3)C2)cc1 (stereo not shown) [TCMDC-134437] | 107.7
CCOc1cc(C)ccc1C1CCN(CCCCNC(=O)c2cccc(-c3ccc(C(F)(F)F)cc3)c2)CC1 [TCMDC-138534] | 29.59
COc1cccc(C(=O)C2CC2CN(C)CCC(O)c2ccc(Cl)c(Cl)c2)c1 (stereo not drawn) [TCMDC-136793] | 24.64
O=C(Nc1ccc(OC2CCN(Cc3ccc(F)cc3)CC2)c(Cl)c1)c1ccoc1 [TCMDC-133744] | 29.48
CCOC(=O)C(=CNc1ccc(Cc2cnc(N)nc2N)cc1CC)C(=O)OCC [TCMDC-137346] | 53.58
Cn1cccc1C(=O)NCC(CCNc1cc(=O)c2ccccc2[nH]1)NCc1cc(Br)cc(Br)c1 (stereo not shown) [TCMDC-140218] | -44.96
CC1(C)N=C(N)NC(Nc2ccc(F)c(F)c2)=N1 [TCMDC-123533] | -23.61
Nc1nc(N)c2c(Cl)c(N(Cc3ccccc3)Cc3ccccc3)ccc2n1 [TCMDC-137993] | -38.99
CCOc1ccc2nc(C)cc(NN=Cc3ccccc3)c2c1 [TCMDC-142094] | -27.91
CCNc1cc(C(=O)N[C@@H](Cc2ccccc2)[C@H](O)CNC(C)(C)CC(C)(C)C)c(F)c(N2CCCCS2(=O)=O)c1 [TCMDC-135166] | -2.474
CC(C)Nc1cc(C(=O)N[C@@H](Cc2ccccc2)[C@H](O)CNC2CCCCC2)cc(N2CCCCS2(=O)=O)c1 [TCMDC-135203] | 21.45
CCOC(=O)C1=C(C)N=c2sc(=Cc3ccccc3O)c(=O)n2C1c1ccc(OC)c2ccccc12 (stereo not shown) [TCMDC-124109] | 14.77
